This passage reports growth results from PubChem BioAssay (NCI).

Compounds without any hit were thinned out: in the full panel of roughly 83,000, 20% have a hit.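 Single-concentration screen, 48 h exposure, 96-well plates. Endpoint: percent growth. Below 10 = active.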 Unmarked numbers belong to inactive results. Calls of active or inactive are those of the source.

Common to all, as to assay: NCI-60 one-dose screen, 48 h (100 = growth as untreated, 0 = no growth, -100 = all killed)
For one experiment, the system named is NCI-H226 lung. Conditions: 10 µM.
The test system of another experiment is HOP-62 NSCLC. Conditions: 10 µM.
The subject of the next experiment is NCI-H460 lung. Conditions: 10 µM.
The next experiment deals with A549/ATCC NSCLC. Conditions: 10 µM.
The next experiment has as its system COLO 205 colon. Conditions: 10 µM.
In the next experiment the test system is DU-145 prostate. Conditions: 10 µM.
Another experiment relates to K-562 leukemia. Conditions: 10 µM.
For the next experiment, the system named is SF-539 CNS. Conditions: 10 µM.
The test system of the next experiment is M14 melanoma. Conditions: 10 µM.
In the next experiment the test system is HCT-15 colon. Conditions: 10 µM.
Another experiment relates to HT29 colon. Conditions: 10 µM.
The next experiment concerns SNB-75 CNS. Conditions: 10 µM.
In a further experiment the test system is SNB-19 CNS. Conditions: 10 µM.
Another experiment deals with U251 CNS. Conditions: 10 µM.
A further experiment concerns PC-3 prostate. Conditions: 10 µM.
For a further experiment, the system named is LOX IMVI melanoma. Conditions: 10 µM.
In another experiment the test system is MOLT-4 leukemia. Conditions: 10 µM.
The test system of another experiment is RPMI-8226 leukemia. Conditions: 10 µM.
The subject of the next experiment is SK-OV-3 ovarian. Conditions: 10 µM.
The next experiment concerns MDA-MB-468 breast. Conditions: 10 µM unless noted.

For `COc1ccc(C(=O)COc2ccc(NC(=O)Nc3ccc(Cl)c(C(F)(F)F)c3)cc2)cc1`, the growth in the experiment with NCI-H226 lung is 4.95% (active); with HOP-62 NSCLC it was 42.8%; in the experiment with NCI-H460 lung, 25.5%; in the experiment with A549/ATCC NSCLC it was 18.5%; with COLO 205 colon it was 7.1% (active); in the experiment with DU-145 prostate it was 47.3%. Besides, the growth with K-562 leukemia was 37.5%; with SF-539 CNS, 33.7%; in the experiment with M14 melanoma it was 19%; in the experiment on HCT-15 colon it was 8.56% (active); in the experiment with HT29 colon, 21.1%; in the experiment with SNB-75 CNS it was 33%. For the same compound, the growth in the experiment on SNB-19 CNS was 21.9%; in the experiment with U251 CNS it was 24.3%; with PC-3 prostate, 8.96% (active); in the experiment with LOX IMVI melanoma it was -60.5% (active); in the experiment on MOLT-4 leukemia, 15.6%; with RPMI-8226 leukemia, 19.1%. Also, the values for the growth with SK-OV-3 ovarian and in the experiment with MDA-MB-468 breast were 41.8% and -15.1% (active), respectively.

`O=C1NC2C=CC=CC2/C1=C1/SC(=S)N(C2CC(=O)N(c3ccc(Br)cc3)C2=O)C1=O` (stereo not given): the growth in the experiment with NCI-H226 lung is 91.3%; with HOP-62 NSCLC it was 99.2%; in the experiment with NCI-H460 lung, 100%; in the experiment with A549/ATCC NSCLC it was 99%; in the experiment on COLO 205 colon, 104%; with DU-145 prostate it was 97.5%. In addition, the growth in the experiment with K-562 leukemia was 55.1%; in the experiment with SF-539 CNS, 93.6%; with M14 melanoma, 103%; with HCT-15 colon, 59.3%; with HT29 colon, 98.1%; with SNB-75 CNS, 101%. The growth is 93.9% with SNB-19 CNS; 91.4% in the experiment on U251 CNS; 76.6% in the experiment with PC-3 prostate; 33.8% in the experiment with LOX IMVI melanoma; 70.5% in the experiment on MOLT-4 leukemia; 50% in the experiment with RPMI-8226 leukemia. In addition, the growth in the experiment with SK-OV-3 ovarian is 99.1%; in the experiment with MDA-MB-468 breast, 84.2%.

`O=C1NC(=S)S/C1=C\c1cn(-c2ccccc2)nc1-c1ccc([N+](=O)[O-])cc1`: the growth with NCI-H226 lung was 13.2%; with HOP-62 NSCLC, 19.4%; with NCI-H460 lung, 9.76% (active); in the experiment on A549/ATCC NSCLC it was 15.2%; with COLO 205 colon, 11.7%; in the experiment with DU-145 prostate it was 36.9%. Further, the growth in the experiment with K-562 leukemia is 16.5%; in the experiment with SF-539 CNS, 21%; with M14 melanoma, 20.5%; in the experiment on HCT-15 colon, 10.4%; in the experiment on HT29 colon, 15.1%; in the experiment with SNB-75 CNS, 34.5%. The growth in the experiment with SNB-19 CNS was 18.7%; in the experiment with U251 CNS, 9.35% (active); in the experiment on PC-3 prostate, 11.2%; with LOX IMVI melanoma it was 29.1%; in the experiment on MOLT-4 leukemia it was 17%; with RPMI-8226 leukemia, 2.45% (active). Also, the growth in the experiment on SK-OV-3 ovarian is 6% (active); in the experiment with MDA-MB-468 breast, -8.61% (active).

Regarding `COc1ccccc1-n1cc(C#N)c(N)c1C(=O)c1ccc(Cl)cc1Cl`, the growth with NCI-H226 lung is 34.5%; in the experiment with HOP-62 NSCLC, 38.2%; in the experiment on NCI-H460 lung it was 12.5%; in the experiment on A549/ATCC NSCLC, 41.9%; in the experiment with COLO 205 colon, 19.6%; with DU-145 prostate, 35.4%. Moreover, the growth in the experiment with K-562 leukemia was 12.5%; with SF-539 CNS it was -0.792% (active); in the experiment with M14 melanoma, 20.4%; in the experiment on HCT-15 colon, 24.4%; in the experiment on HT29 colon, -14.7% (active); in the experiment on SNB-75 CNS, -22.8% (active). Moreover, the growth with SNB-19 CNS was 30.1%; in the experiment with U251 CNS, 16.6%; in the experiment on PC-3 prostate, 18.8%; in the experiment with LOX IMVI melanoma, 39.5%; in the experiment on MOLT-4 leukemia it was 20.3%; in the experiment with RPMI-8226 leukemia it was 14.7%. The values for the growth with SK-OV-3 ovarian and in the experiment with MDA-MB-468 breast were 14.9% and 15.8%, respectively.

`O=C(Nc1ccc(Oc2ncnc3scc(Nc4n[nH]c(=S)s4)c23)cc1)C1(C(=O)Nc2cccc(C(F)(F)F)c2)CC1`: the growth was 72.2% in the experiment on NCI-H226 lung; 92.8% with HOP-62 NSCLC; 81.9% in the experiment with NCI-H460 lung; 92.5% in the experiment on A549/ATCC NSCLC; 101% in the experiment on COLO 205 colon; 106% in the experiment with DU-145 prostate. Moreover, the growth in the experiment with K-562 leukemia is 102%; in the experiment on SF-539 CNS, 96.1%; in the experiment on M14 melanoma, 103%; with HCT-15 colon it was 95.4%; in the experiment on HT29 colon it was 112%; in the experiment on SNB-75 CNS it was 104%. The growth is 99.6% with SNB-19 CNS; 110% with U251 CNS; 103% with PC-3 prostate; 30.4% in the experiment with LOX IMVI melanoma; 106% in the experiment with MOLT-4 leukemia; 110% in the experiment on RPMI-8226 leukemia. Also, the growth is 93.7% with SK-OV-3 ovarian and -10.1% (active) in the experiment on MDA-MB-468 breast.

For the compound `COc1cc2oc(-c3cccc(C(=O)Nc4ccc(Cl)cc4)c3)cc(=O)c2c(OCCN)c1OC`, the growth in the experiment on NCI-H226 lung was -76.6% (active); in the experiment with HOP-62 NSCLC, -62.7% (active); with NCI-H460 lung, -87.2% (active); with A549/ATCC NSCLC, -58.3% (active); in the experiment with COLO 205 colon, -75.8% (active); in the experiment on DU-145 prostate, -99% (active). Moreover, the growth in the experiment with K-562 leukemia is -43.9% (active); in the experiment with SF-539 CNS, -83.2% (active); in the experiment on M14 melanoma, -89.7% (active); with HCT-15 colon, -76.6% (active); in the experiment on HT29 colon, -91.2% (active); in the experiment with SNB-75 CNS, -73.5% (active). Further, the growth is -78.7% (active) in the experiment on SNB-19 CNS; -84.2% (active) in the experiment with U251 CNS; -87.3% (active) in the experiment with PC-3 prostate; -84.3% (active) in the experiment on LOX IMVI melanoma; -59.2% (active) in the experiment on MOLT-4 leukemia; -64.2% (active) in the experiment on RPMI-8226 leukemia. The growth in the experiment with SK-OV-3 ovarian is -84.6% (active); in the experiment with MDA-MB-468 breast it was -73.4% (active).

Regarding `O=C(CC(=O)Nc1ccc(Oc2ncnc3scc(Nc4n[nH]c(=S)s4)c23)cc1)Nc1ccc(Cl)cc1`, the growth in the experiment on NCI-H226 lung was 67.8%; in the experiment with HOP-62 NSCLC, 89.1%; in the experiment on NCI-H460 lung, 85.5%; in the experiment on A549/ATCC NSCLC it was 83%; in the experiment with COLO 205 colon it was 88.5%; with DU-145 prostate, 97%. Also, the growth with K-562 leukemia was 71.3%; in the experiment with SF-539 CNS, 91.6%; in the experiment with M14 melanoma, 108%; with HCT-15 colon, 66.9%; in the experiment on HT29 colon it was 106%; in the experiment with SNB-75 CNS it was 87.7%. For the same compound, the growth in the experiment with SNB-19 CNS was 87.7%; in the experiment on U251 CNS, 90.4%; in the experiment with PC-3 prostate, 74%; in the experiment on LOX IMVI melanoma, 69%; with MOLT-4 leukemia, 60.2%; in the experiment on RPMI-8226 leukemia it was 86.8%. For the same compound, the values for the growth with SK-OV-3 ovarian and with MDA-MB-468 breast were 77.5% and -18.5% (active), respectively.
